SARS 3CLpro inh – SARS-CoV 3CLpro protease inhibition. P0C6X7. recombinant SARS-CoV 3CLpro, quenched FRET peptide cleavage. inhibition, % at 6 µM. 0.14% of 290,000 active. AID 1706; in the data active = inhibition above about 12%
PfHsp40 yeast – compounds rescuing yeast from Plasmodium falciparum HSP40 toxicity. S. cerevisiae expressing PfHsp40, growth rescue, ATP luminescence. growth rescue, % at 12.5 µM. 0.68% of 340,000 active. AID 504582; in the data active = growth rescue above about 28%, passing the limit was not always enough; inconclusive = no clear call, values can overlap the other calls;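 note: yeast W303a lacking pdr1 and pdr3 grown in galactose medium; growth measured after three days at 30 °C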
BH1578 lux ind – induces V. cholerae light production without autoinducers; V. cholerae BH1578 lux reporter, luminescence, 6 h; activation, % at 18.7 µM; 0.16% of 350,000 active; AID 588436; in the data active = activation mostly above about 9.7%, no sharp cut-off; inconclusive = no clear call, values can overlap the other calls; inactive = mostly below about 3.7%
PrP 5UTR inh – suppresses PrP 5' UTR mRNA reporter expression. inhibition, % (no concentration beside the values). cell-based PrP 5' UTR mRNA reporter, plate reader. 0.35% of 340,000 active; in the data active = inhibition above about 52%; note: 0 = median of the neutral control wells
PrPC surface inh – inhibitors of human cell surface prion protein PrPC; P04156; inhibition, % at 13.8 µM; AID 720596; TR-FRET read-out; 0.43% of 370,000 active; in the data active = inhibition above about 24%; note: 0% = median of the test wells and 100% = reference compound wells
PriA SSB inh – inhibitors of Klebsiella pneumoniae PriA binding to SSB C-terminal tail; 0.6% of 430,000 active; AID 1272365; inhibition, % at 33 µM; AlphaScreen SSBct-PriA binding, biotinylated peptide; in the data active = inhibition mostly above about 37%, no sharp cut-off; inactive = mostly below about 20%;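 note: plate controls were negative control peptide for no effect and reference peptide for full effect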
PrP 5UTR single – prion 5' UTR mRNA inhibition, cherry-pick retest | inhibition, % at 2.5 µM | shares compounds with PrP 5UTR inh | cell-based prion protein 5' UTR reporter, plate reader | 48% of 1,100 active; in the data active = inhibition above about 54%; inconclusive = no clear call, values can overlap the other calls
An asterisk follows results filed as active; i = inactive; ? = inconclusive; . = no result given. Sampled rows, rich in hits. Any-hit rate of the full collection: about 1.6%.

SMILES	SARS 3CLpro inh	PfHsp40 yeast	BH1578 lux ind	PrP 5UTR inh	PrPC surface inh	PriA SSB inh	PrP 5UTR single
O=C(NCc1nc2ccccc2[nH]1)c1ccc([N+](=O)[O-])cc1	4	2	i	74*	-33	-12	-26
Cn1c(NC2CCCCC2)cc(=O)n(C)c1=O	-6	-2	i	-27	-4	1	.
Cc1noc(C)c1S(=O)(=O)NCCc1nc2c(c(C(F)(F)F)n1)CCCC2	.	.	.	.	.	4	.
Cc1ccc2nc(NC(=O)c3ccco3)sc2c1	-2	3	i	59*	3	-2	38
CCSC(=O)N=Nc1ccc(O)cc1	.	0	i	56*	-11	-15	1
O=C(NCc1ccccn1)c1ccc(Cn2c(=S)[nH]c3ccc(Br)cc3c2=O)cc1	-5	0	1	71*	3	-9	-6
O=C(C1c2ccccc2Oc2ccccc21)N1CC(Oc2nccs2)C1	.	.	.	.	.	-5	.
O=C(c1ccc2c(c1)OCO2)N1CCC2(CC1)Oc1ccc(Cl)cc1C(=O)C21CC(c2cccnc2)=NO1 (stereo unspecified)	.	-1	-3	53*	-3	-6	-5
COc1ccc(Br)c(C(=O)NCCn2cnc3ccsc3c2=O)c1	.	.	.	.	.	2	.
O=C(NCC[C@@H](CCO)c1ccccc1)C(=O)NC1CC1	.	.	.	.	.	2	.
O=C(O)c1ccc(C=NN=Cc2ccco2)cc1	.	0	-1	62*	-4	-19	0
O=C(O)CCCNc1cc(N2CCC3(CC2)OCCO3)c2noc3c2c1C(=O)c1ccccc1-3	3	.	.	.	.	.	.
Cc1cc(C)nc(Sc2ncnc(N)c2[N+](=O)[O-])n1	4	-2	i	56*	3	1	-1
CCN(CC)C(=O)c1sc2nc(Cc3ccccc3)[nH]c(=O)c2c1C	-3	-2	0	-13	9	-12	.
NCc1ccc2[nH]c3ccccc3c2c1	.	.	.	.	.	-15	.
COc1ccc(C(=O)Nc2ccc(N3CCOCC3)cc2)cc1S(=O)(=O)N1CCOCC1	.	0	-6	-8	1	-8	.
Oc1cccc(/C=N/NC(=S)NCCN2CCOCC2)c1O	4	-1	-2	-18	-4	.	.
CC(=O)Nc1ccc(Nc2cc(C)nc3c(-c4ccccc4)c(C)nn23)cc1	1	2	0	-6	4	-11	.
CCN(C[C@H]1N[C@@](Cc2ccccc2)(C(=O)OC)[C@H]2C(=O)N(C)C(=O)[C@@H]12)S(=O)(=O)c1ccc(C(C)(C)C)cc1	.	2	-1	60*	-6	1	-6
CCOC1=C(C#N)CC2(CC1)c1ccccc1-c1ccccc12	.	1	i	-17	-1	-13	.
O=C(COc1ccccc1[N+](=O)[O-])Nc1cccnc1	1	-2	-2	-42	-3	9	.
Clc1ccc(CSc2nnc(-c3ccc4c(c3)OCO4)o2)cc1	2	2	-1	-14	5	-8	.
O=c1[nH]c(=O)n(CCCc2ccccc2)cc1-c1ccccc1	.	-1	-1	63*	0	-8	-15
Cc1cccc(N(NC(=O)C(C)(C)O)C(=O)c2ccccc2)c1	1	0	-1	67*	1	-9	-30
CN1CCN(n2c3c(c(SCc4ccc(Br)cc4)nc2=O)CCC3)CC1	.	.	.	.	.	11	.
SMILES	SARS 3CLpro inh	PfHsp40 yeast	BH1578 lux ind	PrP 5UTR inh	PrPC surface inh	PriA SSB inh	PrP 5UTR single
O=C1c2ccccc2S(=O)(=O)N1Cc1nc2ccccc2s1	1	1	-12	70*	1	-15	?
CC(=O)N(/N=C1\Sc2ccccc2C1=O)c1ccc(C)cc1C	2	-1	-1	58*	8	.	56*
COC(=O)NN=Cc1ccc(OC/C=C/c2ccccc2)c(OC)c1	.	.	.	.	.	1	.
CCC1(OC(=O)CN)C(=O)OCc2c1cc1n(c2=O)Cc2cc3ccccc3nc2-1 (stereo unspecified)	-3	2	i	83*	.	-3	88*
CC(C)CCCCCCCCCCCCC(=O)NCC(=O)NC1C(O)C(O)C(Nc2ncnc3nc[nH]c23)OC1C(O)CO (stereo unspecified)	.	-2	i	89*	.	-9	86*
CC(C)(C)c1ccc(C(=O)Nc2ccc(CC(=O)O)cc2)o1	5	0	0	72*	6	-3	75*
CC(C)C(C(=O)NCc1ccco1)N(CC1CCCO1)C(=O)CNS(=O)(=O)c1ccccc1 (stereo unspecified)	5	2	0	68*	8	-2	-9
CCN(CC)c1ccc2c(cc1=O)[C@@H](NC)CCc1cc(OC)c(OC)c(OC)c1-2	5	-2	-6	80*	-6	-2	82*
O=C(CC(O)CCc1ccccc1)c1ccc(O)cc1 (stereo unspecified)	.	-2	0	79*	11	2	-16
CN1CCN(c2ccc(-c3cccc(NC(=O)c4c(F)cccc4Cl)c3)nn2)CC1	.	.	.	.	.	2	.
Cc1cc(C(=O)N2CCC(c3nnc(C)s3)CC2)c(C)o1	.	.	.	.	.	-5	.
COc1cc2c(c(OC)c1OC)-c1ccc(OC)c(=O)cc1[C@@H](N(C)CC#CCO)CC2	-8	1	-6	80*	-8	0	91*
O=C(Nc1ccc(Cl)cn1)c1cc2ccccc2o1	-2	2	1	-125	-4	-15	.
CC(=O)CSc1ccc(-c2nc3cc(C)c(C)cc3[nH]2)cn1	3	0	0	82*	-4	5	74*
COc1ccc(-c2cc(=Nc3ccccc3)c3cc(C)ccc3o2)cc1	2	-2	i	10	3	29	.
COc1ccc(C(CNC(=O)C(CCSC)NC(=O)c2ccccc2Cl)N2CCCCC2)cc1 (stereo unspecified)	.	0	i	72*	1	9	-21
Cc1ccc(C(=O)COC(=O)C2CCC2)cc1	5	2	1	-22	.	-20	.
COc1cc(NC(=O)c2csc(N)n2)cc(C(=O)Nc2cccc(C(F)(F)F)c2)c1	.	1	0	-17	20	11	.
c1c2c(cc3sc(N4CCOCC4)nc13)OCCO2	-5	-3	-11	56*	3	-6	?
O=C(NCc1ccc2c(c1)OCO2)C1CCCN(S(=O)(=O)c2cccc3cccnc23)C1 (stereo unspecified)	-5	1	0	78*	9	-13	?
CCN1CCN(Cc2ccc(NC(=O)c3ccc(C)c(NC(=O)c4cncc(-c5cccs5)c4)c3)cc2C(F)(F)F)CC1	.	-1	1	61*	.	47*	86*
O=C(c1cnn2ccccc12)N1CCCc2ccccc21	-5	0	0	60*	5	-10	32
CC(=O)NCCc1ccc(C(=O)COC(=O)C2CCCCC2)cc1	.	3	-3	72*	2	-12	34
Cc1ccc(N(C)C(=O)Nc2ccc(C)c(Cl)c2)cc1	.	.	.	.	.	-24	.
COc1ccc(-c2ccnc3cc(C(=O)O)nn23)cc1	8	1	0	84*	-34	-7	-9
CCN(C[C@H]1N[C@@](Cc2ccccc2)(C(=O)OC)[C@H]2C(=O)N(Cc3ccccc3)C(=O)[C@@H]12)S(=O)(=O)c1ccc(C(C)(C)C)cc1	.	0	-2	-10	-1	-3	.

Screening results from PubChem.
